Compound activity (PubChem)
FLuc modulator – qHTS profiling assay for firefly luciferase inhibitor/activator using purifed enzyme and Km concentrations of substrates (counterscreen for miR-21 project); Luciferin 4-monooxygenase (Photinus pyralis), P08659; actives 6.9% (n = 360,000); purified FLuc, Km substrates, luminescence inhibition; Potency, µM (titrated, usually from 57.5 µM), inactives show at the top dose activity change, negative = inhibition, usual class: inhibitors;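 further: plate controls were vehicle for no effect and reference inhibitor for full effect; nearly all actives have a fitted effect of over 55% in size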
Target sequence (P08659 whole entry, looked up): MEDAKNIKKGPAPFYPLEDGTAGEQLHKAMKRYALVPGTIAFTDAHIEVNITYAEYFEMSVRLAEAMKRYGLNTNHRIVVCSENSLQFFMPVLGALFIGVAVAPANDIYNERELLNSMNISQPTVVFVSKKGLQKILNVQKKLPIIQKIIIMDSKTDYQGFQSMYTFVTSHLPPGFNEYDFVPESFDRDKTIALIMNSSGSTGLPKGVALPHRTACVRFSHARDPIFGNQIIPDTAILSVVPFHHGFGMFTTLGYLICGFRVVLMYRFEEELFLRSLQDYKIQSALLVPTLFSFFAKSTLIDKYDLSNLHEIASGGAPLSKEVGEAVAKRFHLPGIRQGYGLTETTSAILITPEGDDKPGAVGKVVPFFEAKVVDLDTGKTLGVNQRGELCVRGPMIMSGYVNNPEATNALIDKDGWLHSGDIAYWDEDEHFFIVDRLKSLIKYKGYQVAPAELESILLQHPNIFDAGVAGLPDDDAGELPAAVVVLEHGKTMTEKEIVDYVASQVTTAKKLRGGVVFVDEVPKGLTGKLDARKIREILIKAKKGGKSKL
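Purified P. pyralis luciferase, 10 nM final, with Km-level 10 uM D-luciferin and 10 uM ATP in 50 mM Tris acetate pH 7.5, 10 mM Mg acetate, 0.01% Tween-20, 0.05% BSA; 6-point qHTS titration about 60 µM downward; luminescence read.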
Rab9 prom act – qHTS Assay for Rab9 Promoter Activators | actives 2.8% (n = 320,000) | AID 485297, 2010 | Potency, µM (doses to about 9.22 µM), for the others: at the top dose activation, negative = inhibition, actives largely listed as activators | Huh7 Rab9 promoter-luciferase reporter, luminescence, 24 h; further: % of control where 0% means no effect; nearly all actives have a fitted effect of over 60% in size
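Huh7 cells stably carrying Rab9 promoter–luciferase reporter, plated 1500 cells/well, compound added after 2 h and incubated 24 h at 37 °C; luciferase luminescence then read after 10 min with detection reagent.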
NPC1 promoter act – qHTS Assay for NPC1 Promoter Activators | Huh7 NPC1 promoter luciferase reporter, 24 h | Potency, µM (doses to about 9.22 µM), for inactives: top-dose activation, most hits filed as activators | actives 2.4% (n = 320,000) | AID 485313, 2010; further: % of control where 0% means no effect; nearly all actives have a fitted effect of over 60% in size
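Cells: Huh7 expressing luciferase under the NPC1 promoter, 1500/well. Seeded 2 h, compound added, incubated 24 h at 37 °C. Luciferase reagent, 10 min ambient, then luminescence.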
ELG1 genotox – qHTS screen for small molecules that induce genotoxicity in human embryonic kidney (HEK293T) cells expressing luciferase-tagged ELG1; HEK293T ELG1-luciferase reporter, luminescence, 16 h; Potency, µM (titrated, usually from 46 µM), without a hit: at the top dose activity change, positive = activation, most hits filed as activators; actives 1.3% (n = 330,000); further: % of control where 0% means no effect; nearly all actives have a fitted effect of over 60% in size
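Screening used a luciferase reporter fused to human ELG1 in HEK293T cells. Luminescence was read on a CCD plate imager after 16 hr exposure and 30 min ONE-Glo incubation.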
SMN2 splice up – qHTS Assay for Enhancers of SMN2 Splice Variant Expression; HEK293 SMN2-luciferase splicing reporter, luminescence, 30-36 h; Potency, µM (series often up to 46.1 µM), for inactives: top-dose activity change, positive = activation, hits mostly activators; actives 2.8% (n = 210,000); further: % of control where 0% means no effect; nearly all actives have a fitted effect of over 55% in size
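HEK293 cells carry an SMN2 […]–luciferase reporter in which exon 7 inclusion puts luciferase in frame. Cells were plated 10-12 h before compound addition, then incubated 30-36 h at 37C. ONE-Glo luminescence was read; sodium butyrate at 4.5 mM final served as control.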
uPA generation – qHTS for Inhibitors of Cell Surface uPA Generation | cell surface uPA generation assay, qHTS | Potency, µM (titrated, usually from 38.3 µM), without a hit: top-dose activity change, negative = inhibition, actives largely listed as inhibitors | actives 0.31% (n = 330,000) | AID 540303, 2011; active means well fitted inhibition curve with a large enough effect; inconclusive means small, poorly fitted or top-dose-only effect; inactive means no such curve, though single readings can be large or run the other way; tested in mouse RAW 264.7 cells; further: on the % scale 0 is the no-effect control and ±100 the full control effect; nearly all actives have a fitted effect of over 55% in size
The depositor's hits bear a star; ? = inconclusive; . = not tested or not shown; [ ] = dose if it differs, or a comment. In the library only some 7.3% were active in any assay of this set; here they are far more common. Unless noted, the call rests on the fitted dose curve; in most records, active means well fitted curve in the direction sought with a large enough effect; inconclusive means small, poorly fitted or top-dose-only effect, or another doubt; inactive means no such curve, though single readings can be large; an effect the other way counts as inactive or inconclusive. Potency means the concentration at half of the fitted maximal effect.

SMILES	FLuc modulator	Rab9 prom act	NPC1 promoter act	ELG1 genotox	SMN2 splice up	uPA generation
CC1=NN(c2ccc([N+](=O)[O-])cc2)C(=O)/C1=C\N(C)C	11µM*	2%	-1%	?	5%	-8%
O=C(Nc1ccc2nc(-c3cccs3)[nH]c2c1)c1cccs1	-9%[2.3 µM]	28%	13%	6%	5%	-15%
Cn1c(=O)c(-c2cccc(Cl)c2)nc2cncnc21	.	.	.	.	-9%	.
Fc1ccc(-c2nnn(Cc3ccccc3Cl)n2)cc1	?	2%	14%	8%	.	-2%
O=C(NNC(=O)c1ccc(NC(=O)c2ccccc2)cc1)c1ccccc1	-3%	-1%	-6%	18%	4%	2%
O=C(Nc1nc2ccccc2[nH]1)C1CCCC1	15µM*	1.3µM*	1.6µM*	?	11µM*	-11%
COc1ccc(CCNC(=O)c2oc3ccccc3c2C)cc1	19µM*	-4%	-3%	0%	.	-6%
Cn1c(SCc2nc3ccccc3c(=O)[nH]2)nc2ccccc21	-28%	9%	9%	2%	14%	-2%
O=C(N1CCOCC1)N1CCN(c2nc(-c3ccc(F)cc3)cs2)CC1	11µM*	1%	0%	-2%	0%	.
O=C(CNC(=O)c1ccccc1)Nc1ccsc1C(=O)O	-8%	-1%	-4%	0%	.	1%
Cc1ccccc1Cn1nnc2c(=O)[nH]c(C3CCN(C(=O)c4ccccc4)CC3)nc21	0%	.	.	.	-4%	.
COCC(=O)Nc1cc(C(=O)Nc2ccccc2C)ccc1Cl	?	6%	7%	4%	11%	-11%
CCC(=O)Oc1ccc(NC(=O)c2ccco2)cc1	12µM*	5%	2%	9%	9%	-6%
CN(C)c1ccc(N=Nc2ccccc2C(=O)OCC(=O)N(C)c2ccccc2)cc1	1.3µM*	23%	24%	-2%	?	-22%
COc1cccc(CN2C(=O)N(c3ccc(C)cc3)C(=O)C2CC(=O)Nc2cc(OC)cc(OC)c2)c1 (centres undefined)	-3%	.	.	.	.	.
CCC(=O)C(C(=O)OC)[C@H](CCc1ccccc1)NC(=O)OC (some centres undefined)	.	.	.	.	3%	.
Nc1nonc1C(=O)N/N=C/c1cc2c(cc1Br)OCO2	?	-1%	-6%	16%	.	-1%
COc1ccc(-c2oc3cccnc3c2/C=C/c2ccc(OC)c(OC)c2)cc1	7.6µM*	3%	2%	2%	.	-27%
Cc1ccc(NC(=O)CCn2c(=O)c3cccn3c3ccccc32)cc1Cl	-17%	.	.	.	.	.
Cc1ccc(NC(=O)CN2C(=O)C(C)(C)c3cc(S(=O)(=O)N4CCCCC4)ccc32)c(Br)c1	-3%	.	.	.	.	.
Cc1ccc(Nc2c(-c3cccnc3)nc3ccc(Cl)cn23)cc1	5%	.	.	.	-8%	.
CC1CCCC(NC(=O)c2ccc3c(c2)OCCO3)C1C (centres undefined)	13µM*	1.6µM*	4µM*	?	.	-7%
CCN(CC(=O)NC1CCS(=O)(=O)C1)S(=O)(=O)c1ccc(C)cc1C (centres undefined)	-1%	-2%	-1%	2%	15%	2%
Brc1ccc(-c2nc(-c3ccccc3)no2)o1	12µM*	2.5µM*	3.5µM*	8.2µM*	18µM*	-4%
CCc1ccc(-n2cccc2/C=C2/C(=N)N3C(=NC2=O)SN=C3S(C)(=O)=O)cc1	17µM*	3%	-3%	0%	-10%	-13%
SMILES	FLuc modulator	Rab9 prom act	NPC1 promoter act	ELG1 genotox	SMN2 splice up	uPA generation
Cc1ccc(NC(=O)C2CCCN(S(=O)(=O)c3ccc(C)cc3)C2)cc1 (centres undefined)	0%	.	.	.	5%	.
COC(=O)CNC(=O)[C@@]1(C)C=C[C@@H](Cc2ccccc2)N1C(C)=O	.	.	.	.	14µM*	.
CCC(=O)Nc1cc2nn(-c3ccccc3)nc2cc1Cl	0.67µM*	0.28µM*	0.32µM*	0.52µM*	0.89µM*	-3%
CC(=O)c1cccc(NC(=O)[C@H](Cc2ccccc2)N2Cc3ccccc3C2=O)c1	-9%	.	.	.	4%	.
CC(C)(C)c1cc(C(=O)N/N=C/c2cc3c(cc2Br)OCO3)n[nH]1	-6%	-2%	-11%	1%	.	?
Cc1cc(C)c2c(n1)sc1c(=O)n(CC(=O)c3ccccc3)cnc12	11µM*	?	?	?	.	1%
Cc1cccc(NC(=O)CCNC(=O)c2ccc(Br)cc2)c1	13µM*	?	27%	?	.	-6%
Cc1cc(C(=O)Nc2ccccc2C(=O)O)ccc1NC(=O)COc1cccc([N+](=O)[O-])c1	24µM*	-3%	-1%	3%	.	-2%
CCN(CC)S(=O)(=O)c1ccc(C(=O)Nc2ccc(C(F)(F)F)n(C)c2=O)cc1	-1%	-4%	-3%	-6%	.	-8%
Cc1ccc2c(c1)cc(C(=O)NCc1ccccc1C)n2C	1%	.	.	.	.	.
CSc1ccc(NC(=O)NCc2ccccc2)cc1	?	4.5µM*	4.5µM*	?	.	3%
COc1cccc(/C(C)=N/NC(=O)c2cc(-c3cccnc3)nc3ccccc23)c1	-18%	0%	0%	0%	-17%	7%
CC(=O)N1CCc2cc(S(=O)(=O)NC(CC(C)C)C(=O)NCCc3ccccc3)ccc21 (centres undefined)	4%	.	.	.	5%	.
O=C(Nc1cccc(F)c1)c1ccc(Br)o1	?	17%	28%	4%	12%	-3%
Cc1ccc2[nH]c3c(NCc4ccccc4)ncnc3c2c1	24µM*	2%	11%	-1%	.	-28%
CCOc1ccc(Sc2cc(C(=O)NCCc3ccccc3)c3ccccc3n2)cc1	-7%	.	.	.	.	.
Cc1ccc(NC(=O)O/N=C/c2ccc(Br)cc2)cc1	?	0%	1%	3%	.	5%
N/C(=N\OC(=O)COc1ccc(Cl)cc1Br)c1ccncc1	11µM*	3.5µM*	3.5µM*	8.2µM*	11µM*	-6%
CN(C)S(=O)(=O)c1cc(NC(=O)COC(=O)/C=C/c2ccco2)ccc1Cl	?	-2%	-1%	4%	.	?
c1ccc(Sc2cnc3ccccc3n2)cc1	21µM*	.	.	.	11%	-4%
COc1ccc(CCNC(=O)c2cnc3ccc(C)cn3c2=O)cc1OC	-2%	.	.	.	-7%	.
COC(=O)c1ccccc1CSc1nsc(/C=C/N(C)C)c1C#N	-11%	-5%[1.84 µM]	2%	-4%	.	-2%
O=C(Nc1ccccc1F)c1ccc(COc2ccc(Cl)cc2Cl)o1	?	0%	-1%	-3%	13µM*	0%
N/C(=N\OC(=O)Cc1ccc(Cl)cc1)c1cccnc1	?	-4%	0%	1%	-19%	.
COc1cc(OC)cc(C(=O)Nc2cccc(-c3cn4ccsc4n3)c2)c1	6µM*	.	.	.	.	.
CC1=CN2C(=N)/C(=C/c3ccco3)C(=O)N=C2S1	1.5µM*	1.8µM*	2.5µM*	?	3.5µM*	-7%
